# Several values for one entry are separate records, joined by “and”; a condition that tells them apart may be missing. Equal values may be shown once. For some of these results: Measured potencies and affinities stand elsewhere. Activity calls are given as the source filed them. Unless noted, the rule behind the calls is not given here.
# Assays:
# [1] = blockers of polyQ-driven CASP3 activation – cell-based (AID 1583); settings: polyglutamine-induced caspase-3 activation, cell assay; stronger effect = higher value;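 tested at 10 µM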
# [2] = yeast 75Q aggregation reduction – 75Q-TubU reporter (AID 1593); settings: Yeast 75Q polyglutamine aggregation reporter
# [3] = restoration of touch response, mutant HTT neurons – whole organism, C. elegans mechanosensory neurons, N-terminal huntingtin (AID 1599); settings: C. elegans polyQ-huntingtin mechanosensory neurons, stronger effect = higher value
# [4] = blockers of cytochrome c efflux from mitochondria – biochemical, purified mitochondria (AID 1603); settings: stronger effect = lower value;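 note: mouse liver mitochondria challenged with calcium chloride; signal normalized to the plate average as 100%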
# [5] = polyglutamine aggregate formation blockers (AID 1604); settings: polyglutamine-induced protein aggregation inhibition assay; stronger effect = higher value; tested at 2.5 µM
# [6] = glutamate transport activators, MN-1 cells, MN-1 cell line (AID 1612); settings: MN-1 motor neuron cells, stronger effect = higher value;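 note: tested at 1 µM final; 0% = mean of DMSO vehicle wells on each plate; positive means more glutamate uptake than control and negative means less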
# [7] = 75Q-TubH aggregate inhibition, S. cerevisiae, yeast (AID 1616); settings: S. cerevisiae 75Q-TubH polyglutamine aggregation suppression; stronger effect = higher value
# [8] = compounds altering viability of human ES cells (AID 493140); settings: human embryonic stem cell survival screen; stronger effect = higher value;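 note: cells exposed to compounds for four days before counting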
# [9] = signal quenchers or enhancers, Cy5 substrate/SSB – biochemical, NIH Clinical Collection, E. coli SSB, artefact control for HCV NS3 helicase inhibitor project (AID 743268); settings: Cy5-oligo bound E. coli SSB, fluorescence interference
# [10] = system: Hepatitis C virus NS3 helicase; experiment: blockers of NS3h binding to DNA – biochemical, fluorescence polarization, NIH Clinical Collection, primary screen (AID 743270); settings: NS3 helicase binding to Cy5-dT15 DNA, stronger effect = higher value, concentration not given here
# [11] = target: Single-stranded DNA-binding protein (Escherichia coli (strain K12)) (UniProt P0AGE0); experiment: SSB-ssDNA binding inhibitors – biochemical, fluorescence polarization, NIH Clinical Collection, counter-screen for HCV NS3 helicase inhibitor project (AID 743271; in the data active = inhibition above about 28%); settings: E. coli SSB-DNA binding, stronger effect = higher value, concentration not given here
# [12] = compounds distorting NS3 helicase fluorescence signal – biochemical, NIH Clinical Collection, artefact control for HCV NS3 helicase inhibitor project (AID 743272); settings: fluorescence interference counterscreen, HCV NS3 helicase assay; stronger effect = lower value;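 note: HCV NS3 helicase with a Cy5 labelled single stranded DNA probe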
# [13] = modulation of C. elegans fzo-1 (AID 1259413);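 note: fzo-1 mutant C. elegans worms in liquid wells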; settings: C. elegans fzo-1 modulator screen, mean read-out; stronger effect = higher value
# [14] = blockers of cellular phospholipid synthesis – cell-based, LOPAC library, screen 4, primary screen (AID 1347384); settings: animal cells, phospholipid biosynthesis inhibition screen; at 10 µM
# [15] = galactose survival enhancers in mitochondrial complex I cybrids – cell-based, galactose medium, ATP luminescence, primary screen (AID 1645843;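 active = z-score of at least 1.8 in each of two replicates, scored against plate mean and spread of sample wells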;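 note: positive z means more ATP and so rescue of galactose-driven cybrid death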); settings: complex I mutant cybrid cells, 72 h, stronger effect = higher value
# [16] = system: F380Y/beta1; experiment: BK channel mutant inhibitors and activators – cell-based, U2OS BacMam, thallium flux, beta subunits, selectivity assay, profiling panel (AID 1259406;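 active = thallium flux through the channel raised or lowered by more than 3 SD from vehicle-only wells, actives on both sides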;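 note: initial slope of Thallos dye fluorescence rise after thallium is added; log ratio against the mean of 0.3% DMSO vehicle wells on the same plate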); settings: U2OS BacMam BK variants, at 30 µM
# [17] = system: F380Y/beta4; experiment: as above; settings: U2OS BacMam BK variants, at 30 µM
# [18] = system: R275C/beta4; experiment: as above; settings: U2OS BacMam BK variants, at 30 µM
# [19] = system: R275C/Slo1WT/beta2; experiment: as above; settings: U2OS BacMam BK variants, at 30 µM
# [20] = P. berghei load reduction in hepatocytes – cell-based, HepG2, luciferase luminescence, HepG2 viability, primary screen (AID 624349; in the data active = parasite load remaining mostly below about 12%, no sharp cut-off; inactive = mostly above about 10%;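 note: 100% = mean of DMSO negative control wells on the same plate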); settings: P. berghei liver stage in HepG2, luciferase luminescence, concentration not given here; parasite load remaining: stronger effect = lower value; viability: measured here: HepG2 viability without parasites
structure (smiles),measurement,setting,value
CCCNC(=O)NS(=O)(=O)c1ccc(Cl)cc1,inhibition,[1],10.9%
same,score,[2],1.66
same,rescue above control,[3],-4.58
same,cytochrome c release ratio,[4],1.77
same,inhibition of aggregation,[5],91%
same,glutamate uptake change,[6],-12.9%
same,aggregation suppression score,[7],1.38
same,survival,[8],13.6 (inactive)
same,fluorescence ratio,[9],0.93 (inactive)
same,inhibition,[10],-2.27% (inactive)
same,inhibition,[11],1.05% (inactive)
same,fluorescence ratio,[12],0.96 (inactive)
same,mean signal,[13],243 (inactive)
same,outcome,[14],inactive
same,z-score,[15],0.8 (inactive) and 0.135 (inactive)
same,log fold change Tl+ flux,[16],0.0557 (inactive)
same,log fold change Tl+ flux,[17],0.0279 (inactive)
same,log fold change Tl+ flux,[18],0.017 (inactive)
same,log fold change Tl+ flux,[19],-0.0244 (inactive)
C[C@H](CS)C(=O)N1CCC[C@H]1C(=O)O,inhibition,[1],11.5%
same,score,[2],1.09
same,rescue above control,[3],-12.7
same,cytochrome c release ratio,[4],0.82
same,inhibition of aggregation,[5],37.2%
same,glutamate uptake change,[6],-3.95%
same,aggregation suppression score,[7],1.08
same,mean signal,[13],261 (inactive)
same,outcome,[14],inactive
same,z-score,[15],0.49 (inactive) and 0.465 (inactive) and -0.54 (inactive)
same,log fold change Tl+ flux,[16],-0.0696 (inactive)
same,log fold change Tl+ flux,[17],0.0146 (inactive)
same,log fold change Tl+ flux,[18],-0.00777 (inactive)
same,log fold change Tl+ flux,[19],0.0231 (inactive)
OC(CCN1CCCCC1)(c1ccccc1)C1CCCCC1 (centres undefined),inhibition,[1],-21%
same,score,[2],1.21
same,rescue above control,[3],1.37
same,cytochrome c release ratio,[4],1.32
same,inhibition of aggregation,[5],88.9%
same,glutamate uptake change,[6],-20.9%
same,aggregation suppression score,[7],1.42
same,survival,[8],3.42 (inactive)
same,fluorescence ratio,[9],0.99 (inactive)
same,inhibition,[10],-5.91% (inactive)
same,inhibition,[11],-2.76% (inactive)
same,fluorescence ratio,[12],0.95 (inactive)
same,mean signal,[13],211 (inactive)
same,outcome,[14],inactive
same,z-score,[15],-0.545 (inactive) and -0.525 (inactive)
same,log fold change Tl+ flux,[16],0.00768 (inactive)
same,log fold change Tl+ flux,[17],0.0698 (inactive)
same,log fold change Tl+ flux,[18],0.0638 (inactive)
same,log fold change Tl+ flux,[19],0.0146 (inactive)
CCCCC1=NC2(CCCC2)C(=O)N1Cc1ccc(-c2ccccc2-c2nn[nH]n2)cc1,parasite load remaining,[20],50.9% (inactive) and 54.9% (inactive) and 98.2% (inactive)
same,viability,[20],86.5% and 93.9% and 73.1%
same,fluorescence ratio,[9],1.06 (inactive)
same,inhibition,[10],-3.56% (inactive)
same,inhibition,[11],3.75% (inactive)
same,fluorescence ratio,[12],1.03 (inactive)
same,mean signal,[13],269 (inactive)
same,z-score,[15],1.65 (inactive)
same,log fold change Tl+ flux,[16],0.0995 (active)
same,log fold change Tl+ flux,[17],0.0736 (inactive)
same,log fold change Tl+ flux,[18],0.051 (inactive)
same,log fold change Tl+ flux,[19],0.0476 (inactive)

# From PubChem BioAssay
